Experimental data from PubChem BioAssay.
Values joined by “and” are separate entries in the source; they are usually repeats but may differ in a detail not shown here. Equal entries are not always repeated. A number with no mark means an inactive call. Active and inactive are the calls of the source.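 Rule for the calls: active = thallium flux through the channel raised or lowered by more than 3 SD from vehicle-only wells, actives on both sides; inactive = the rest.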

Legend:
Assay in all cases: modulators of BK channel variants, profiling panel, selectivity assay, cell-based, U2OS BacMam, thallium flux, beta subunits (AID 1259406);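 note: initial slope of Thallos dye fluorescence rise after thallium is added; log ratio against the mean of 0.3% DMSO vehicle wells on the same plate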
[1] = tested on: F380Y/beta2Delta; details: at 30 µM
[2] = tested on: F380Y/beta4; details: at 30 µM
[3] = biological target: Calcium-activated potassium channel subunit alpha-1 (Homo sapiens) + Leucine-rich repeat-containing protein 26 (Homo sapiens) (UniProt Q12791+Q2I0M4); details: F380Y/Slo1WT/gamma1, at 30 µM
Sequence of Calcium-activated potassium channel subunit alpha-1 (Homo sapiens) + Leucine-rich repeat-containing protein 26 (Homo sapiens) (Q2I0M4 whole entry, looked up, one chain of several): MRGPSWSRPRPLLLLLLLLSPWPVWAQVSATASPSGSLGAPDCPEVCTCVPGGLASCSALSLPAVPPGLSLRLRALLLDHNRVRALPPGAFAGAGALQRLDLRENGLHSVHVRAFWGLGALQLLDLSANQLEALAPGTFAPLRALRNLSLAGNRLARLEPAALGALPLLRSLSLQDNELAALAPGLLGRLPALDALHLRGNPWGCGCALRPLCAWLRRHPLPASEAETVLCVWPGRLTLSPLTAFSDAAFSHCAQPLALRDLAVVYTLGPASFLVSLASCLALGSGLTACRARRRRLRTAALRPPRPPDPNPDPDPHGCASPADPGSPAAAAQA

[4] = tested on: R275C; details: at 30 µM
[5] = tested on: R275C/beta1; details: at 30 µM
[6] = tested on: R275C/beta2Delta; details: at 30 µM
[7] = tested on: R275C/beta4; details: at 30 µM
[8] = tested on: R275C/Slo1WT/beta2; details: at 30 µM

| Compound | log fold change Tl+ flux [1] | log fold change Tl+ flux [2] | log fold change Tl+ flux [3] | log fold change Tl+ flux [4] | log fold change Tl+ flux [5] | log fold change Tl+ flux [6] | log fold change Tl+ flux [7] | log fold change Tl+ flux [8] |
| --- | --- | --- | --- | --- | --- | --- | --- | --- |
| CNCC(O)c1ccc(O)c(O)c1 (centres undefined) | 0.0367 | -0.0084 | 0.0503 | 0.0399 | -0.0203 | -0.0287 | -0.0313 | -0.0974 |
| CNNCc1ccc(C(=O)NC(C)C)cc1 | 0.00407 | -0.0214 | -0.0918 | -0.164 (active) | -0.022 | -0.0281 | 0.042 | 0.0113 |
| COc1cc(C(=O)NC2CCCNC2)cc(OC)c1OC (centres undefined) | -0.0479 | -0.0783 | 0.00703 | -0.0701 | -0.0128 | 0.000824 | 0.00216 | -0.0186 |
| O=C1CC2(CCCC2)CC(=O)N1CCCCN1CCN(c2ncccn2)CC1 | 0.0619 | 0.0587 | 0.00932 | 0.00417 | 0.0329 | -0.0367 | 0.0017 | -0.02 |
| Cc1cn([C@H]2C=C[C@@H](CO)O2)c(=O)[nH]c1=O | 0.00122 and 0.00603 | -0.027 and 0.00706 | 0.0426 and -0.00611 | -0.1 and -0.00698 | -0.02 and 0.0272 | -0.0201 and 0.00371 | 0.0202 and -0.00131 | 0.0395 and 0.0392 |
| OCCOCCN1CCN(C2=Nc3ccccc3Sc3ccccc32)CC1 | 0.0505 | 0.186 (active) | 0.0336 | -0.011 | 0.15 (active) | 0.106 (active) | 0.142 (active) | -0.027 |
| CCN1CCC[C@H]1CNC(=O)c1cc(S(N)(=O)=O)ccc1OC | -0.0214 | -0.00754 | 0.0207 | -0.000435 | -0.0215 | -0.02 | 0.0473 | -0.0273 |
| CN1CCC(=C2c3ccccc3CCc3sccc32)CC1 | -0.0147 |  | 0.0222 | -0.0315 | 0.0886 | 0.0371 |  |  |
| CCN(CC)CCNC(=O)c1cc(Cl)c(N)cc1OC | -0.0588 | -0.0267 | 0.0156 | 0.0337 | -0.0145 | -0.0122 | -0.0991 | -0.0439 |
| CN(CCCN1c2ccccc2CCc2ccccc21)CC(=O)c1ccc(Cl)cc1 | -0.0465 | 0.0103 | 0.00396 | -0.00393 | 0.055 | 0.0142 | 0.0763 | -0.0536 |
| CC1CCN(CCCC(=O)c2ccc(F)cc2)CC1 | 0.0189 |  | 0.000816 | 0.0359 | -0.0458 | 0.0277 |  |  |
| COc1cc2nc(N3CCN(C(=O)C4CCCO4)CC3)nc(N)c2cc1OC (centres undefined) | -0.00319 | 0.00186 | -0.0172 | 0.0113 | -0.0224 | -0.0771 | -0.0968 | -0.0619 |
| COC(=O)CCc1ccc(OCC(O)CNC(C)C)cc1 (centres undefined) | 0.0184 | -0.0155 | -0.00535 | -0.0168 | 0.0198 | 0.0115 | 0.0115 | 0.0231 |
| O=C(NCCO[N+](=O)[O-])c1cccnc1 | -0.00246 | 0.013 | 0.000443 | -0.059 | -0.0194 | 0.000208 | 0.0335 | -0.00283 |
| COc1cc(OC)c(C(=O)CCCN2CCCC2)c(OC)c1 | -0.00493 | -0.0142 | 0.0079 | 0.0465 | 0.0151 | 0.0392 | 0.0301 | 0.0326 |
| Cc1ccsc1C(=CCCN1CCC[C@@H](C(=O)O)C1)c1sccc1C | 0.0383 | 0.0453 | 0.0044 | -0.056 | 0.0901 (active) | 0.0627 | 0.0287 | 0.0117 |
| Nc1[nH]c(=O)ncc1F | 0.0238 | 0.00948 | 0.00877 | 0.0013 | -0.0522 | 0.00516 | -0.00411 | -0.0674 |
| NC(=O)OCC(COC(N)=O)c1ccccc1 | 0.0149 | 0.0205 | 0.0713 | -0.054 | 0.0281 | 0.019 | -0.0181 | 0.0103 |
| CC(N)C12CC3CC(CC(C3)C1)C2 (centres undefined) | 0.0577 | 0.0485 | 0.0164 | 0.0361 | -0.0211 | 0.0568 | 0.04 | 0.0291 |
| CC(C)[C@H](N)C(=O)OCCOCn1cnc2c(=O)[nH]c(N)nc21 | -0.00659 | -0.0146 | 0.0174 | -0.11 | 0.0176 | 0.0029 | 0.0146 | -0.011 |
| CN(C)CCCSc1ccccc1NC(=O)/C=C/c1ccccc1 | 0.0654 |  | 0.0123 | 0.063 | 0.0477 | 0.0394 |  |  |
